# Results from PubChem BioAssay (NCI).
# Several values for one entry are separate records, joined by “and”; a condition that tells them apart may be missing. Identical values can stand only once. This is part of a sample that, as a whole, favours compounds with a hit. Of some 83,000 tested, about 20% had one in any assay.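 Method: cells in 96-well plates; compound added at one concentration; 48 h incubation; percent growth measured; values under 10 scored active.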 A number with no mark means an inactive call. Activity calls are given as the source filed them.
# Tests used:
# Assay in all cases: NCI-60 one-dose screen, 48 h (100 = growth as untreated, 0 = no growth, -100 = all killed)
# T-47D breast = system: T-47D breast
# BT-549 breast = system: BT-549 breast
# MDA-MB-435 melanoma = system: MDA-MB-435 melanoma
# SW-620 colon = system: SW-620 colon
# MCF7 breast = system: MCF7 breast
# HCT-116 colon = system: HCT-116 colon
# HCC-2998 colon = system: HCC-2998 colon
# KM12 colon = system: KM12 colon
smiles,measurement,setting,value
NC(=O)/C=C/C(=O)c1c(Cl)cccc1Cl,growth,T-47D breast; 10 µM unless noted,-62.4% (active)
same,growth,BT-549 breast; 10 µM unless noted,-42.4% (active)
same,growth,MDA-MB-435 melanoma; 10 µM unless noted,-68% (active)
same,growth,SW-620 colon; 10 µM unless noted,-71% (active)
same,growth,MCF7 breast; 10 µM,-68.9% (active)
same,growth,HCT-116 colon; 10 µM unless noted,-100% (active)
same,growth,HCC-2998 colon; 10 µM unless noted,-98.6% (active)
Nc1ccc(SSc2ccc(N)cc2)cc1,growth,T-47D breast; 10 µM unless noted,88.7%
same,growth,BT-549 breast; 10 µM unless noted,66.6%
same,growth,MDA-MB-435 melanoma; 10 µM unless noted,93.4%
same,growth,SW-620 colon; 10 µM unless noted,95.1%
same,growth,MCF7 breast; 10 µM,96.5%
same,growth,HCT-116 colon; 10 µM unless noted,95.1%
same,growth,HCC-2998 colon; 10 µM unless noted,94.8%
N#Cc1ccc([N+](=O)[O-])o1,growth,T-47D breast; 10 µM unless noted,85.1%
same,growth,BT-549 breast; 10 µM unless noted,101%
same,growth,MDA-MB-435 melanoma; 10 µM unless noted,108%
same,growth,SW-620 colon; 10 µM unless noted,106%
same,growth,MCF7 breast; 10 µM,101%
CC1=CC(O)C2CC1C2(C)C (stereo not given),growth,T-47D breast; 10 µM unless noted,96% and 106%
same,growth,BT-549 breast; 10 µM unless noted,98.9%
same,growth,MDA-MB-435 melanoma; 10 µM unless noted,103% and 97.3%
same,growth,SW-620 colon; 10 µM unless noted,105% and 108%
same,growth,MCF7 breast; 10 µM,101% and 98.9%
CCC(c1cccc(O)c1)C(CC)c1cccc(O)c1 (stereo not given),growth,T-47D breast; 10 µM unless noted,53.8%
same,growth,BT-549 breast; 10 µM unless noted,66%
same,growth,MDA-MB-435 melanoma; 10 µM unless noted,-15.9% (active)
same,growth,SW-620 colon; 10 µM unless noted,42%
same,growth,MCF7 breast; 10 µM,16.8%
same,growth,HCT-116 colon; 10 µM unless noted,34.4%
COC(=O)[C@@]12OC[C@]34[C@H]([C@@H](O)[C@@H]1O)[C@@]1(C)[C@H](O)C(=O)C=C(C)[C@@H]1C[C@H]3OC(=O)C(OC(C)=O)[C@@H]24 (stereo not given in full),growth,T-47D breast; 10 µM unless noted,-20.5% (active)
same,growth,BT-549 breast; 10 µM unless noted,-53.1% (active)
same,growth,MDA-MB-435 melanoma; 10 µM unless noted,-81.2% (active)
same,growth,SW-620 colon; 10 µM unless noted,-38.2% (active)
same,growth,MCF7 breast; 10 µM,-19.2% (active)
same,growth,HCT-116 colon; 10 µM unless noted,-54.1% (active)
same,growth,HCC-2998 colon; 10 µM unless noted,-75.8% (active)
Cc1ccc(NS(=O)(=O)c2ccc(C)cc2)cc1,growth,T-47D breast; 10 µM unless noted,94.1% and 83.7%
same,growth,BT-549 breast; 10 µM unless noted,117% and 105%
same,growth,MDA-MB-435 melanoma; 10 µM unless noted,108% and 109%
same,growth,SW-620 colon; 10 µM unless noted,104% and 107%
same,growth,MCF7 breast; 10 µM,88% and 91.2%
same,growth,HCT-116 colon; 10 µM unless noted,102% and 98.1%
O=C(O)c1c(Cl)c(Cl)c(Cl)c(Cl)c1-c1c2cc(I)c(=O)c(I)c-2oc2c(I)c(O)c(I)cc12,growth,T-47D breast; 10 µM,110% and 85.9% and 95.8%
same,growth,T-47D breast; 100 µM,-47.8% (active)
same,growth,BT-549 breast; 10 µM,108% and 117% and 43.5%
same,growth,BT-549 breast; 100 µM,-47.5% (active)
same,growth,MDA-MB-435 melanoma; 10 µM,104% and 113% and 110%
same,growth,MDA-MB-435 melanoma; 100 µM,69%
same,growth,SW-620 colon; 10 µM,107% and 140% and 109%
same,growth,SW-620 colon; 100 µM,13.7%
same,growth,MCF7 breast; 10 µM,101% and 98.9% and 81.2%
same,growth,MCF7 breast; 100 µM,-38.3% (active)
same,growth,HCT-116 colon; 10 µM,106% and 103% and 114%
same,growth,HCT-116 colon; 100 µM,0.594% (active)
same,growth,HCC-2998 colon; 10 µM,110% and 106% and 113%
same,growth,HCC-2998 colon; 100 µM,-7.72% (active)
same,growth,KM12 colon; 10 µM,102% and 99.9% and 104%
same,growth,KM12 colon; 100 µM,67.9%
C=C(Cl)C(=NC(C)(C)C)Nc1ccccc1C,growth,T-47D breast; 10 µM unless noted,64%
same,growth,BT-549 breast; 10 µM unless noted,102%
same,growth,MDA-MB-435 melanoma; 10 µM unless noted,32.2%
same,growth,SW-620 colon; 10 µM unless noted,72.5%
same,growth,MCF7 breast; 10 µM,66.6%
same,growth,HCT-116 colon; 10 µM unless noted,66.5%
same,growth,HCC-2998 colon; 10 µM unless noted,113%
C[n+]1c(/C=C/c2ccc([N+](=O)[O-])cc2)ccc2ccccc21,growth,T-47D breast; 10 µM unless noted,103%
same,growth,BT-549 breast; 10 µM unless noted,107%
same,growth,MDA-MB-435 melanoma; 10 µM unless noted,108%
same,growth,SW-620 colon; 10 µM unless noted,97.6%
same,growth,MCF7 breast; 10 µM,96.1%
same,growth,HCT-116 colon; 10 µM unless noted,102%
Cc1ccc2c(ccc3c[n+]4c5ccccc5ccc4n32)c1,growth,T-47D breast; 10 µM unless noted,-24.7% (active)
same,growth,BT-549 breast; 10 µM unless noted,-2.45% (active)
same,growth,MDA-MB-435 melanoma; 10 µM unless noted,-27.5% (active)
same,growth,SW-620 colon; 10 µM unless noted,7.65% (active)
same,growth,MCF7 breast; 10 µM,0.326% (active)
same,growth,HCT-116 colon; 10 µM unless noted,7.17% (active)
CC(C)(C)CC(C)(C)c1ccc(OCCSC(=N)N)cc1,growth,T-47D breast; 10 µM unless noted,7.82% (active)
same,growth,BT-549 breast; 10 µM unless noted,104%
same,growth,MDA-MB-435 melanoma; 10 µM unless noted,20.2%
same,growth,SW-620 colon; 10 µM unless noted,-12.1% (active)
same,growth,MCF7 breast; 10 µM,9.08% (active)
same,growth,HCT-116 colon; 10 µM unless noted,-12.2% (active)
same,growth,HCC-2998 colon; 10 µM unless noted,-16% (active)
NC(=S)N/N=C\c1nccc2c(C(F)(F)C(F)(F)C(F)(F)F)cccc12,growth,T-47D breast; 10 µM unless noted,4.05% (active)
same,growth,BT-549 breast; 10 µM unless noted,41.4%
same,growth,MDA-MB-435 melanoma; 10 µM unless noted,23.4%
same,growth,SW-620 colon; 10 µM unless noted,28.6%
same,growth,MCF7 breast; 10 µM,11.5%
same,growth,HCT-116 colon; 10 µM unless noted,17.4%
O=C(Nc1cccc(Br)c1)Oc1cccc2cccnc12,growth,T-47D breast; 10 µM,92%
same,growth,T-47D breast; 100 µM,2.98% (active)
same,growth,BT-549 breast; 10 µM,90.5%
same,growth,BT-549 breast; 100 µM,12.7%
same,growth,MDA-MB-435 melanoma; 10 µM,98.2%
same,growth,MDA-MB-435 melanoma; 100 µM,43.1%
same,growth,SW-620 colon; 10 µM,106%
same,growth,SW-620 colon; 100 µM,25%
same,growth,MCF7 breast; 10 µM,92.9%
same,growth,MCF7 breast; 100 µM,-37.7% (active)
COc1cc(NS(C)(=O)=O)ccc1Nc1c2ccccc2nc2ccccc12,growth,T-47D breast; 10 µM unless noted,23.1% [2.5 µM]
same,growth,BT-549 breast; 10 µM unless noted,20.2% [2.5 µM]
same,growth,MDA-MB-435 melanoma; 10 µM unless noted,64.1% [2.5 µM]
same,growth,SW-620 colon; 10 µM unless noted,41.5% [2.5 µM]
same,growth,MCF7 breast; 2.5 µM,32.5%
same,growth,MCF7 breast; 10 µM,22.5% [middle of 4 runs]
same,growth,MCF7 breast; 250 µM,-69.8% (active) and -100% (active)
same,growth,HCT-116 colon; 10 µM unless noted,31% [2.5 µM]
same,growth,KM12 colon; 10 µM unless noted,48.6% [2.5 µM]
